PNC inhibitor: inhibitors of perinucleolar compartment assembly; PC3M PTB-GFP, PNC prevalence imaging, 16 h; active compounds read low; activity change (PNC), negative = inhibition, % at 10 µM; 140,000 tested, 3.1% active; AID 2417;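 active = readout at or below -70, meaning at least 70% loss of cells showing the perinucleolar compartment, a nuclear body marking cancer cells; inconclusive = readout between -30 and a set limit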;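 note: plate controls were DMSO wells for no effect and camptothecin positive control wells for full effect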
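Read-out is percentage of cells bearing a perinucleolar compartment, from automated 20x imaging of fixed, Hoechst-stained PC3M PTB-GFP cells. Cells were seeded 4 h, then exposed 16 h to compound (23 nl of library stock) in duplicate plates.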
ALOX15B inhib: inhibitors of human 15-lipoxygenase 2 (ALOX15B); O15296; AID 881; purified 15hLO-2, xylenol orange hydroperoxide absorbance; 110,000 tested, 0.56% active; Potency, µM (doses to about 57.1 µM), without a hit: at the highest dose activity change, negative = inhibition, hits mostly inhibitors; note: potency is the fitted concentration of half-maximal effect; nearly all actives have a fitted effect of over 60% in size
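Enzyme 50 nM, AA 45 uM, 25 mM Hepes pH 7.5 + 0.01% Triton X-100; cpd preinc 15 min RT, rxn 90 min RT; stop/detect with 200 uM XO + 300 uM Fe(II) in 50 mM H2SO4, 30 min; A573/A405.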
IMPase inh: IMPase inhibition in cells; P97697; CHO-M1 cells, IP1 accumulation, HTRF TR-FRET ratio; inhibition (IP1 accumulation), % at 46.1 µM; 120,000 tested, under 10 active; AID 901; active = well fitted curve in the direction sought with a large enough effect in the signal ratio, not every such curve was filed as active; inconclusive = small, poorly fitted or top-dose-only effect, or a change in a side signal; inactive = no such curve, though single readings can be large or run the other way; the % refers to the signal ratio;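 note: cells stimulated with carbachol in lithium chloride buffer; plate controls were DMSO basal wells for no effect and reference inhibitor wells for full effect; higher means more IMPase inhibition seen as more IP1 and lower FRET ratio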
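Measured: the HTRF emission ratio (665/620 nm) plus the 620 nm donor channel, each fitted to the Hill equation to give AC50. Cells were CHO-M1 given compounds up to 46 uM and a 30 min carbachol stimulation at 37C.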
12-hLO inh: 12-hLO (ALOX12) enzyme inhibition; AID 1452; Potency, µM (highest dose often 57.1 µM), for the others: top-dose activity change, negative = inhibition, usual class: inhibitors; P18054; 150,000 tested, 0.12% active; purified 12-hLO, xylenol orange hydroperoxide absorbance; note: potency is the fitted concentration of half-maximal effect; nearly all actives have a fitted effect of over 55% in size
Target sequence (P18054 whole entry, looked up): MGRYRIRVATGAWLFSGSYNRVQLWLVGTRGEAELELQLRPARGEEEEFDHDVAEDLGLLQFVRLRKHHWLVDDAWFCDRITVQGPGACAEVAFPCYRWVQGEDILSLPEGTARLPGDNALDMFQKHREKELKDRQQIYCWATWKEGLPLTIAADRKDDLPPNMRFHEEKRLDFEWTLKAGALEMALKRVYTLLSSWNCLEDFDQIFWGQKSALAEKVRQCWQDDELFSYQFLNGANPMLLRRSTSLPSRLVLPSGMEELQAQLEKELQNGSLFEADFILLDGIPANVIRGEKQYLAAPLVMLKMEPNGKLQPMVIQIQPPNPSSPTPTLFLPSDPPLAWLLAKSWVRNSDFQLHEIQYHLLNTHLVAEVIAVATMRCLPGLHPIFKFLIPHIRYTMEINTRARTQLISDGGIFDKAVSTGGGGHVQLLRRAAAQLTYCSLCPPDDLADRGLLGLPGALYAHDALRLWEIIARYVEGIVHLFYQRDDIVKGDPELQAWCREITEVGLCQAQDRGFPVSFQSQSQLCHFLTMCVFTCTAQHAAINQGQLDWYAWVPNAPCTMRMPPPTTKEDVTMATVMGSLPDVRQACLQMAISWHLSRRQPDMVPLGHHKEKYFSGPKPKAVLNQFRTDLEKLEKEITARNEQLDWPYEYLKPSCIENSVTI
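Xylenol orange chromogenic assay: hydroperoxide from 12hLO oxidises Fe(II), giving red-shifted Fe(III)-XO absorbance. Conditions: 150 nM enzyme, 40 uM arachidonic acid, 25 mM Hepes pH 7.0, 0.01% Triton X-100, 30 min, room temperature.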
* marks the source's active call; other numbers are inactive results; ? = inconclusive; nt = no result given; [ ] = dose if it differs, or a comment. A selection: hits, their analogues and other compounds. The true share with any hit is near 3%. Unless noted, calls come from the whole dose curve; as a rule, active = well fitted curve in the direction sought with a large enough effect; inconclusive = small, poorly fitted or top-dose-only effect, or another doubt; inactive = no such curve, though single readings can be large; an effect the other way counts as inactive or inconclusive. Unless noted, % is set by controls: 0 for no effect and ±100 for the full control effect.

SMILES | PNC inhibitor | ALOX15B inhib | IMPase inh | 12-hLO inh
N[C@H](CCCC(=O)O)C(=O)O | nt | 2% | 3 | -5%
Cc1cccc(-n2c(C)cc(C=C3C(=O)c4ccccc4C3=O)c2C)c1 | -85* | -28% | 11 | -21%
CCN=C1SC(C(=O)Nc2cccc(C(=O)O)c2)CC(=O)N1CC (configuration not stated) | 38 | 33% | 0 | -1%
O=c1[nH]c(=S)c2[nH]c(=O)n(-c3ccccc3)c2[nH]1 | nt | -1%[11.4 µM] | nt | 3%[11.4 µM]
COCCOC(=O)C1=C(C)OC(N)=C(C#N)C1c1ccco1 (configuration not stated) | -100* | nt | -3 | 15%
COC(=O)C1=C(C(=O)OC)[C@@H]2Nc3ccccc3[C@@]23C[C@@H](C(=O)OC)N(S(=O)(=O)c2c(C)noc2C)C3=N1 | nt | nt | nt | -1%[11.4 µM]
CCc1nnc(NC(=O)CSc2nnc3c(C)cc4c(C)ccc(C)c4n23)s1 | -113* | nt | 0 | 0%
C=CS(=O)(=O)c1ccc(Oc2ccc(S(=O)(=O)C=C)cc2)cc1 | -134* | nt | nt | -4%
C/C=C/c1ccc(OCCCNC2CCCC2)c(OC)c1 | ? | 14% | 8 | -7%
CC(=O)Oc1ccc2c(c1)Oc1cc(OC(C)=O)ccc1C21OC(=O)c2ccccc21 | -100* | nt | 5 | -4%
Cc1c(NC(=O)COC(=O)c2ccc[nH]c2=O)c(=O)n(-c2ccccc2)n1C | -4 | nt | 0 | -2%
C[C@@H]1OC(OC2C(OC3CC[C@@]4(C)C5CC=C6C7CC(C)(C)CC[C@@]7(C(=O)O)CCC6(C)C5(C)CCC4[C@]3(C)CO)OCC(O)C2O)C(O)C(O)C1O (some centres not stated) | nt | -13% | nt | 2%
CCOC(=O)C1CCN(CC(=O)Nc2cc(C)nn2-c2nc3ccccc3s2)CC1 | 6 | 9% | ? | -3%
COc1cc(C2=NOC(C(=O)NCc3ccc(F)cc3)C2)cc(OC)c1OC (configuration not stated) | -121* | -1% | 1 | 0%
CCOC(=O)N/N=C/c1c(C)nn(-c2ccccc2Cl)c1Cl | -9 | nt | 4 | -2%
CC1(C)CC(=O)C(C(=O)/C=C/NCCc2ccccc2)C(=O)C1 | -15 | -1% | -8 | -7%
Nc1nc2c(ncn2C2OC(CO)CC2O)c(=O)[nH]1 (configuration not stated) | nt | 2% | nt | 1%
CCOC(=O)c1cc(-c2ccccc2)n(CC(=O)Nc2cccc(OC)c2)c1C | ? | nt | nt | 3%
CCOc1ccc(C(=O)NC2CCN(S(C)(=O)=O)CC2)cc1 | -87* | 5% | 6 | 2%
CCCSc1nc2sc3c(c2c(=O)n1-c1ccccc1)CCC(C)C3 (configuration not stated) | nt | nt | -1 | nt
CC1(C)CC(NC(=O)C2CCCCC2C(=O)O)CC(C)(C)N1 (configuration not stated) | -99* | -4% | 2 | -2%
CCN(CC)C(=O)CSc1nc2cccnc2n1-c1ccccc1OC | -1 | -3% | -3 | 0%
Cc1cc2nc(N)sc2cc1C | -91* | -6% | -3 | 2%
Cc1ccc(-c2nnc3n2N=C(c2ccc(Br)cc2)CS3)cc1 | -106* | -13% | 2 | 1%
CCN1CCc2c(sc(NC(=O)c3ccc(S(=O)(=O)N4CCOCC4)cc3)c2C(N)=O)C1 | 27 | 0% | 9 | 4%
SMILES | PNC inhibitor | ALOX15B inhib | IMPase inh | 12-hLO inh
Cc1cccc(-n2c(SCC(=O)Nc3nnc(C)s3)nnc2-c2ccoc2C)c1 | 20 | -1% | 0 | -13%
COC(=O)CCS(=O)(=O)c1cc(Cl)ccc1Cl | -138* | -5% | -2 | -10%
O=C(N1CCOCC1)C1(c2ccccc2)CCCCC1 | -105* | 0% | -1 | -2%
COc1ccc(NC(=O)C(NC(=O)CC2NC(=O)NC2=O)c2ccccc2)cc1 (configuration not stated) | -115* | nt | 5 | -4%
Cn1c(SCc2ccccc2)nnc1-c1ccc2c(c1)OCO2 | -15 | -4% | -8 | -4%
COc1ccc(OC)c(/C=N/NC(=O)c2cc3c(OC)c(OC)ccc3[nH]2)c1 | -112* | nt | nt | -2%
S=C(Nc1ccc(Oc2ccc(NC(=S)NC3CCCCC3)cc2)cc1)NC1CCCCC1 | ? | nt | nt | 1.3µM*
CCOc1ccc(NC(=O)C(C)Oc2ccccc2C(=O)Nc2cccc(Cl)c2Cl)cc1 (configuration not stated) | -110* | 6% | 3 | -11%
S=C(NCCc1ccccc1)NCCc1ccccc1 | 14 | nt | nt | -16%
